Test results: PubChem BioAssay (NCI)
This is part of a sample that, as a whole, favours compounds with a hit. Of some 79,000 tested, about 15% had one in any assay. Calls of active or inactive are those of the source. Rule as the data show it: active = growth inhibition above about 70%; inactive = the rest.

How the values were obtained:
[1] = NCI Yeast Anticancer Drug Screen. Data for the rad52 strain (AID 147);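 also: 0% = growth of vehicle-treated control cultures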; details: S. cerevisiae rad52 mutant growth inhibition, active compounds read high
In short: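 Compounds are applied to a genetically defined yeast strain lacking normal DNA damage repair, and inhibition of growth is expressed relative to cultures given vehicle only.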

[2] = NCI Yeast Anticancer Drug Screen. Data for the wt1 strain (AID 149);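 also: 0% = growth of vehicle-treated wt1 cultures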; details: S. cerevisiae wt1 strain (SPY 50644) growth inhibition, active compounds read high
In short: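 Each compound is tested on wt1 yeast and the loss of growth versus vehicle gives the inhibition value.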

[3] = NCI Yeast Anticancer Drug Screen. Data for the rad50EPP+ strain (AID 151);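 also: 0% = growth of vehicle-treated control cultures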; details: S. cerevisiae rad50 mutant strain, active compounds read high
In short: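 Compounds were applied to the rad50EPP+ yeast strain, which bears a defined DNA repair alteration, and growth inhibition was determined relative to vehicle-treated cultures.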

[4] = NCI Yeast Anticancer Drug Screen. Data for the mgt1 strain (AID 153); details: S. cerevisiae mgt1 mutant growth inhibition, active compounds read high
In short: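 Strain: mgt1 yeast, one of a set carrying defined DNA damage repair or cell cycle control alterations. Compound-treated growth compared with vehicle.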

[5] = NCI Yeast Anticancer Drug Screen. Data for the rad50 strain (AID 155);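 also: 0% = growth of vehicle-only cultures of the same strain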; details: S. cerevisiae rad50 strain growth inhibition, active compounds read high
In short: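 Vehicle-treated cultures provide the reference for the growth inhibition reported for compound-exposed, repair-deficient yeast.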

[6] = NCI Yeast Anticancer Drug Screen. Data for the mec2-1 strain (AID 157); details: S. cerevisiae mec2-1 strain, active compounds read high
In short: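 Strain: mec2-1 (DNA repair/cell cycle alteration). Compound exposure, then growth measured; inhibition expressed relative to vehicle.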

[7] = NCI Yeast Anticancer Drug Screen. Data for the rad14 strain (AID 159);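 also: 0% = growth of vehicle-treated control cultures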; details: S. cerevisiae rad14 strain growth inhibition, active compounds read high
In short: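 Inhibition of growth is reported for a repair-deficient yeast mutant following compound treatment, calculated relative to cultures that received vehicle.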

[8] = NCI Yeast Anticancer Drug Screen. Data for the sgs1 mgt1 strain (AID 161);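 also: 0% = growth of cultures given vehicle only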; details: S. cerevisiae sgs1 mgt1 strain, active compounds read high
In short: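 Read-out: growth inhibition vs vehicle controls. Cells: mutant yeast strain deficient in DNA damage repair.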

[9] = NCI Yeast Anticancer Drug Screen. Data for the CLN2oe strain (AID 163);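 also: 0% = growth of vehicle-only control cultures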; details: S. cerevisiae CLN2oe strain, active compounds read high
In short: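 Growth of a genetically modified yeast strain is measured after compound exposure and compared with cultures given vehicle alone.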

[10] = NCI Yeast Anticancer Drug Screen. Data for the cln2 rad14 strain (AID 165);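 also: 0% = growth equal to vehicle treated cultures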; details: S. cerevisiae cln2 rad14 strain, active compounds read high
In short: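 Compounds are applied to the cln2 rad14 yeast strain, and growth is then compared with that of vehicle-treated cultures to give inhibition.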

[11] = NCI Yeast Anticancer Drug Screen. Data for the bub3 strain (AID 167); details: S. cerevisiae bub3 mutant strain, active compounds read high
In short: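 Mutant yeast screening strain plus compound; vehicle-treated cultures serve as the 0% inhibition reference.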

[12] = NCI Yeast Anticancer Drug Screen. Data for the wt2 strain (AID 169); details: S. cerevisiae wt2 strain growth inhibition, active compounds read high
In short: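 This strain belongs to a panel of yeast strains with defined genetic alterations in DNA damage repair or cell cycle control. Compounds are applied, and growth inhibition is measured against vehicle-treated cultures.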

[13] = NCI Yeast Anticancer Drug Screen. Data for the mlh1 strain (AID 171);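 also: 0% = growth of vehicle-treated control cultures of the same strain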; details: S. cerevisiae mlh1 strain growth inhibition, active compounds read high
In short: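 Growth of the mutant yeast strain after compound exposure, expressed as inhibition relative to vehicle-only controls.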

[14] = NCI Yeast Anticancer Drug Screen. Data for the sgs1 strain (AID 173);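 also: 0% = growth of vehicle-only control cultures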; details: S. cerevisiae sgs1 mutant, active compounds read high
In short: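 Growth of a yeast strain bearing a defined genetic alteration is measured after compound treatment. Inhibition is expressed relative to vehicle-only controls.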

[15] = NCI Yeast Anticancer Drug Screen. Data for the mlh1 rad18 strain (AID 175); details: S. cerevisiae mlh1 rad18 strain growth inhibition, active compounds read high
In short: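 Read-out is yeast growth inhibition, calculated against vehicle-only controls. The compound was applied to a strain engineered with DNA damage repair alterations.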

[16] = NCI Yeast Anticancer Drug Screen. Data for the rad18 strain (AID 177); details: S. cerevisiae rad18 mutant growth inhibition, active compounds read high
In short: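 Growth of the mutant yeast strain after compound exposure, normalised to vehicle-only cultures.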

[17] = at 5.0 µM (retest, dose inferred, filed as 0.5)
[18] = at 50.0 µM (retest, dose inferred, filed as 5.0)

Measured: growth inhibition

O=C(/C=C/c1cc(Cl)cc(Cl)c1O)c1cccc(O)c1
active: [1]; at 11.0 µM 80% | [1]; at 33.0 µM 98% | [1]; at 100.0 µM 99% | [2]; at 33.0 µM 98% | [2]; at 100.0 µM 97% | [3]; at 3.7 µM 70% | [3]; at 11.0 µM 86% | [3]; at 33.0 µM 97% | [3]; at 100.0 µM 97% | [4]; at 11.0 µM 89% | [4]; at 33.0 µM 99% | [4]; at 100.0 µM 98% | [5]; at 33.0 µM 97% | [5]; [18] 97% | [5]; at 50.0 µM 94% | [5]; at 100.0 µM 97% | [6]; at 11.0 µM 85% | [6]; at 33.0 µM 99% | [6]; [18] 99% | [6]; at 50.0 µM 95.2% | [6]; at 100.0 µM 98% | [7]; at 11.0 µM 96% | [7]; at 33.0 µM 98% | [7]; at 100.0 µM 97% | [8]; [18] 95% | [8]; at 50.0 µM 94% | [9]; at 11.0 µM 74% | [9]; at 33.0 µM 98% | [9]; at 100.0 µM 98% | [10]; [18] 98% | [10]; at 50.0 µM 91.5% | [11]; at 33.0 µM 97% | [11]; [18] 97% | [11]; at 50.0 µM 93.2% | [11]; at 100.0 µM 97% | [12]; at 11.0 µM 89% | [12]; at 33.0 µM 98% | [12]; at 100.0 µM 98% | [13]; at 11.0 µM 80% | [13]; at 33.0 µM 98% | [13]; at 100.0 µM 98% | [14]; at 11.0 µM 78% | [14]; at 33.0 µM 98% | [14]; at 100.0 µM 98% | [15]; [18] 97% | [15]; at 50.0 µM 92.7% | [16]; at 33.0 µM 98% | [16]; at 100.0 µM 98%
inactive: [1]; at 1.2 µM 37% | [1]; at 3.7 µM 36% | [2]; at 1.2 µM 4% | [2]; at 3.7 µM 6% | [2]; at 11.0 µM 50% | [3]; at 1.2 µM 66% | [4]; at 1.2 µM 14% | [4]; at 3.7 µM 25% | [5]; at 1.2 µM 1% | [5]; at 3.7 µM 16% | [5]; [17] 14% | [5]; at 11.0 µM 67% | [6]; at 1.2 µM -19% | [6]; at 3.7 µM 0% | [6]; [17] -9% | [7]; at 1.2 µM 31% | [7]; at 3.7 µM 48% | [8]; [17] 6% | [9]; at 1.2 µM 9% | [9]; at 3.7 µM 23% | [10]; [17] 29% | [11]; at 1.2 µM -12% | [11]; at 3.7 µM -11% | [11]; [17] 38% | [11]; at 11.0 µM 39% | [12]; at 1.2 µM 29% | [12]; at 3.7 µM 27% | [13]; at 1.2 µM 0% | [13]; at 3.7 µM 21% | [14]; at 1.2 µM 22% | [14]; at 3.7 µM 23% | [15]; [17] 46% | [16]; at 1.2 µM 14% | [16]; at 3.7 µM 13% | [16]; at 11.0 µM 56%
